This note sets out measurements from PubChem BioAssay AID504884 (Broad Institute, 2011).

About 230 (0.064%) of roughly 360,000 compounds were called active. Rule as the data show it: active = activity above about 50% (passing the limit was not always enough); inconclusive = no clear call, values can overlap the other calls. What follows is part of a selection rich in actives, with near analogues and random picks from the rest.

The test has as its system DNA topoisomerase I (Yersinia pestis CO92). The test is described as follows: Yersinia pestis topoisomerase I inhibitors, primary screen, biochemical, cleavage product accumulation, plate reader, single point (AID 504884). To be noted: Y. pestis Topo-I cleavage product accumulation, at 10 µM, stronger effect = higher value.
Take `O=C(CSc1nc2cc3c(cc2c(=O)n1CCC1=CCCCC1)OCO3)NCc1ccco1`: the activity is -0.243% (inactive). The same measure for `O=[N+]([O-])c1ccc(S(=O)(=O)Nc2cccc(-c3ccc(N4CCCC4)nn3)c2)cc1`: 21.6% (inactive). Turning to `CN(C)C(=O)N=NC(=O)N(C)C`, the activity was -8.5% (inactive). For `COc1cc([N+](=O)[O-])ccc1NC(=O)COC(=O)CCOc1ccc(C)cc1`, the activity is -0.7% (inactive).

Take `COc1ccc(N=C2C=CC(=O)O2)cc1`: the activity is 1.67% (inactive).

`Cc1ccn(CC(=O)NC2CCCN(Cc3ccccc3F)C2)n1` (stereo unspecified): the activity was -8.15% (inactive). The same measure for `COc1cc(C(=O)OCc2cc(=O)n3ccsc3n2)ccc1OC(C)C`: 1.94% (inactive); for `CCCCNC(=O)c1ccccc1NC(=O)c1ccccc1N(C)S(C)(=O)=O`: 8.01% (inactive). As for `O=C1CSC(c2cccc(F)c2)N1c1ccccc1F` (stereo unspecified), the activity is -2.91% (inactive). Consider `CCOC(=O)Cn1c(=O)n(Cc2ccc(OC)cc2)c(=O)c2cccnc21`, for which the activity was 9.56% (inactive). Turning to `CCCn1c(SCC(=O)c2ccc3c(c2)OCCO3)nnc1C(C)C`, the activity was 9.18% (inactive).

In the case of `CCN1CCN(c2cc3nc(C)n(Cc4ccccc4)c(=O)c3cc2NC(=O)c2ccccc2F)CC1`, the activity is 23.4% (inactive). As to `CCC(CC)C(=O)Nc1c2c(nn1-c1ccc(C)cc1)CS(=O)(=O)C2`, the activity was -1.49% (inactive). With `CC1(Oc2ccccc2-c2ccno2)CCN(Cc2ccc(-c3ccccc3)o2)C1` (stereo unspecified), the activity is 24% (inactive). The same measure for `Cc1cccn2c(CN(C)C3CCCc4ccccc43)c(C(=O)N3CCOCC3)nc12` (stereo unspecified): 42.2% (inactive); for `Cc1ccc(C)c(N(CC(=O)NCc2ccco2)C(=O)CCC(=O)Nc2ccccn2)c1`: 18.9% (inactive); for `CCC(CC)c1nnc(NS(=O)(=O)Cc2ccccc2)s1`: -2.39% (inactive).

Regarding `CCOC(=O)/C=C/C(=O)OCC(=O)NC(c1ccccc1)c1ccccc1`, the activity was 7.5% (inactive).

As to `CCOc1nnc(C)c2c(C)n(-c3cccc(Cl)c3)nc12`, the activity was 0.181% (inactive). The same measure for `O=C1CC[C@H](O)CCN1[C@H](CSc1ccc(Br)cc1)Cc1ccccc1`: 10.9% (inactive); for `CCc1nc2c(OCCC3CCCCC3)cccn2c1N(C)C(=O)c1ccco1`: 31.3% (inactive); for `CSc1cccc(NC(=S)N(Cc2ccccc2)Cc2ccccn2)c1`: 9.55% (inactive). Regarding `COc1ccc(N(CC(=O)NC2CCCCC2)C(=O)CNC(=O)c2ccco2)c(OC)c1`, the activity was 18.1% (inactive). For `COc1c(C)c2c(c(O)c1C/C=C(\C)CCC(=O)O)C(=O)OC2`, the activity is 5.68% (inactive). Consider `Fc1ccc2cnc(-c3ccccc3)cc2c1`, for which the activity was 5.85% (inactive). In the case of `CC=CCn1c(SCCCc2ccccc2)nc2c1c(=O)[nH]c(=O)n2C`, the activity is 14.6% (inactive). `C=CCn1c(SCc2ccccc2)nc2c1c(=O)[nH]c(=O)n2C`: the activity is 20.2% (inactive). With `CSc1ccccc1NC(=O)COC(=O)CCCOc1ccc(C)cc1`, the activity is 71.8% (active). Turning to `CN1C(C)(C)CC(NC(=O)CCC(=O)NC2CC(C)(C)N(C)C(C)(C)C2)CC1(C)C`, the activity was -3.64% (inactive).

Regarding `COc1ccc(CN2CCC(n3nccc3NC(=O)CCCc3ccccc3)CC2)cc1C`, the activity was 18.3% (inactive). On to `COc1ccc(CN2CCNC(=O)C2CC(=O)NCc2cn[nH]c2-c2ccccc2)c(F)c1` (stereo unspecified), for which the activity was 14.5% (inactive). Regarding `Cc1ccc(S(=O)(=O)NCC(=O)N2CCOCCOCCOCCOCC2)cc1`, the activity was 5.8% (inactive). Regarding `CCN(C(=O)c1ccc(Br)cc1)c1ccccc1`, the activity is 4.1% (inactive). The same measure for `CCC(=O)NC(Nc1cc(C)ccn1)(C(F)(F)F)C(F)(F)F`: -7.52% (inactive); for `CC(=O)Oc1ccc(OC(C)=O)c2c1C1C=CC2CC1`: -5.11% (inactive). Consider `CCOc1ccc(NC(=O)CN(C)C(=O)Cn2c(=O)cnc3ccccc32)cc1OCC`, for which the activity was 1.46% (inactive). Turning to `Cc1cc(C)c(C(N)=O)c(Cl)n1`, the activity is 0.37% (inactive). The same measure for `CC1CN(/C=C/C(=O)C(F)(F)F)CC(C)O1` (stereo unspecified): 5.75% (inactive). The same measure for `COc1ccc(CNCCCNCc2ccc(OC)c(OC)c2)cc1OC`: 2.69% (inactive). With `COc1cc(NC(=O)C2=C(C)OCCS2)c(Cl)cc1C(=O)NCCN1CCN(C)CC1`, the activity was -0.826% (inactive). For `CC(C)C(NC(=O)OCc1ccccc1)C(=O)OCC(=O)N1C(C)CCCC1C` (stereo unspecified), the activity was 15.6% (inactive).

`COc1ccc(CN2CCN(C(=O)c3cc(C4CC4)nn3-c3ccccc3)CC2)cc1F`: the activity was 29.4% (inactive). In the case of `CCOc1ccc(S(=O)(=O)N2CCCCC2)cc1NC(=O)CN1CCCC1c1cccs1` (stereo unspecified), the activity was 9.92% (inactive).

As to `Cc1ccc2c(C)c(C(=O)N3CCC(N4CCC(C(=O)NC5CC5)CC4)CC3)oc2c1`, the activity is -3.85% (inactive).

Take `C=CCN(C(=O)c1cc(C)cc(C)c1)C1(C(=O)Nc2ccccc2)CCN(C(C)C)CC1`: the activity is -1.88% (inactive).

As to `COc1ccc2c(c1)CCc1cn3ncc(C#N)c3nc1-2`, the activity is 5.21% (inactive). For the compound `COC(=O)[C@H](C)[C@H]1C[C@]1(C)[C@H](NC(=O)OCc1ccccc1)c1ccccc1`, the activity is 16.4% (inactive). Regarding `Cc1ccc(Cl)cc1NC(=O)C1CCN(S(C)(=O)=O)CC1`, the activity is 6.58% (inactive). Take `Cc1cc2nc(C(F)(F)F)cc(-c3cccs3)n2n1`: the activity was -15.7% (inactive). In the case of `c1ccc2cc(CCCc3cc4ccccc4cn3)ncc2c1`, the activity was 54.9% (active). Turning to `CCOc1ccccc1OCC(=O)Nc1ccccc1C(=O)NC1CC1`, the activity was -3.16% (inactive).

Regarding `Cc1cccn2cc(-c3cccc(S(=O)(=O)N4CCCCC4)c3)nc12`, the activity was 23.2% (inactive). Take `COc1ccc(N(Cc2cc3ccc(C)cc3[nH]c2=O)S(=O)(=O)c2ccccc2)cc1`: the activity was 29.4% (inactive).

Take `CN(C(=O)CSc1nnc(C2CC2)n1C)C1CCCc2ccccc21` (stereo unspecified): the activity was 9.61% (inactive). For the compound `ClC1(Cl)CC1CSc1ncn[nH]1` (stereo unspecified), the activity was 4.63% (inactive).

As for `Nc1nc(SCC(=O)NN(c2ccccc2)c2ccccc2)n[nH]1`, the activity was -4.71% (inactive). In the case of `Cc1ccc(CNC(=O)CCS(=O)(=O)c2ccc3c(c2)CC(C)N3C(=O)C2CC2)o1` (stereo unspecified), the activity was 7.23% (inactive). Take `O=C(NCc1ccc(F)cc1)c1cc(C2CCCCN2C(=O)c2cccs2)on1` (stereo unspecified): the activity was 28.6% (inactive). With `COc1ccc(CN(C)C(=O)CC(c2ccccc2)c2ccccc2)cc1`, the activity is 51.6% (active). For the compound `Cc1nn(C)c(C)c1S(=O)(=O)N1CCC(CO)(Cc2ccc(Cl)cc2)CC1`, the activity is 4.97% (inactive).

As for `COc1ccccc1-c1n[nH]c2c1[C@H](C)CC[C@H]2C(C)C`, the activity was 29.7% (inactive).
